Among all 41,000 sequences or so, about 2,700 (6.6%) were called active. Rule as the data show it: active = GI50 up to about 1.1 µM and inactive = higher. A selection follows. Measured potencies and affinities stand elsewhere.

The test system of this assay is BT-549.
What is called GI50 is the concentration at which growth is held to half of that of the control. Take “[Bis(aminomethyl)tetramethylenesilane]dichloropaltinum(II), CHEMBL2146205”: the GI50 is 8.85 µM.
With “[Bis(aminomethyl)pentamethylenesilane]tetrachloropaltinum(IV), CHEMBL2146204” the figure was 5.71 µM.
For CISPLATIN, CHEMBL11359, the GI50 is 3.73 µM.
The substance “[Bis(aminomethyl)dimethylsilane]tetrachloroplatinum(IV), CHEMBL2146190” showed a GI50 of 16.4 µM.
With “[Bis(aminomethyl)tetramethylenesilane]tetrachloropaltinum(IV), CHEMBL2146189” the figure was 4.99 µM; with “[Bis(aminomethyl)pentamethylenesilane]dichloropaltinum(II), CHEMBL2146202”, 16.6 µM.

The record behind these values is ChEMBL document CHEMBL1201862, “PubChem BioAssay data set” (2004).
